# Values joined by “and” are separate entries in the source; they are usually repeats but may differ in a detail not shown here. Equal entries are not always repeated. The panel holds about 83,000 compounds, 20% with a hit somewhere; the sample as a whole holds those more often.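 A percent growth of 40 corresponds to 60% growth inhibition; 0 means no net growth; -100 means all cells died. Active threshold: below 10.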 Some compounds were tested as several samples or in several runs, with calls that do not always agree. Active and inactive are the calls of the source.
# Experiments:
# Experiment in all cases: NCI-60 one-dose screen, 48 h (100 = growth as untreated, 0 = no growth, -100 = all killed)
# Details in all cases: 10 µM unless noted
# HCT-15 colon = system: HCT-15 colon
# HT29 colon = system: HT29 colon
# SNB-75 CNS = system: SNB-75 CNS
# SNB-19 CNS = system: SNB-19 CNS
# U251 CNS = system: U251 CNS
# PC-3 prostate = system: PC-3 prostate
# SK-MEL-5 melanoma = system: SK-MEL-5 melanoma
# UACC-62 melanoma = system: UACC-62 melanoma
# LOX IMVI melanoma = system: LOX IMVI melanoma
# SK-MEL-28 melanoma = system: SK-MEL-28 melanoma
SMILES,growth (HCT-15 colon),growth (HT29 colon),growth (SNB-75 CNS),growth (SNB-19 CNS),growth (U251 CNS),growth (PC-3 prostate),growth (SK-MEL-5 melanoma),growth (UACC-62 melanoma),growth (LOX IMVI melanoma),growth (SK-MEL-28 melanoma)
NC(=O)c1ccccc1OCC(O)CO (stereo not drawn),98.1% (inactive),105% (inactive),84.5% (inactive),102% (inactive),99.5% (inactive),103% (inactive),101% (inactive),98.5% (inactive),104% (inactive),105% (inactive)
Cc1cc(-c2ccc(NS(=O)(=O)c3ccccc3)c(C)c2)ccc1NS(=O)(=O)c1ccccc1,84.8% (inactive) and 84.9% (inactive),74.2% (inactive) and 99.7% (inactive),72.6% (inactive) and 105% (inactive),91.4% (inactive) and 101% (inactive),94% (inactive) and 95.2% (inactive),63.1% (inactive) and 78.7% (inactive),87.2% (inactive),55.8% (inactive) and 63.5% (inactive),84% (inactive) and 75% (inactive),92.2% (inactive) and 109% (inactive)
COc1cc2c(c(OC)c1OC)-c1ccc(OC)c(=O)cc1[C@@H](NC(C)=O)CC2,12.2% (inactive) and 8.71% (active) and 3.71% (active),9.16% (active) and 7.29% (active) and -16.8% (active),35.6% (inactive) and 76.6% (inactive) and 19.3% (inactive),39.5% (inactive) and 30.5% (inactive) and 19% (inactive),22.5% (inactive) and 14.1% (inactive) and 19% (inactive),25.6% (inactive) and 20.7% (inactive) and 7.6% (active),-59.8% (active) and -36.1% (active) and -32% (active),36.9% (inactive) and 40.9% (inactive) and 19.1% (inactive),15.7% (inactive) and 18.9% (inactive) and 26.5% (inactive),64.5% (inactive) and 62.4% (inactive)
COc1ccc2ccccc2c1/C=N/N1CCCCC1,99.4% (inactive),101% (inactive),87.6% (inactive),88.1% (inactive),97.8% (inactive),95.9% (inactive),98.3% (inactive),89.1% (inactive),93% (inactive),96.5% (inactive)
S=C1SCN(Cc2ccccc2)CN1Cc1ccccc1,39.8% (inactive),65.4% (inactive),76.1% (inactive),96.4% (inactive),80.2% (inactive),46.6% (inactive),87.1% (inactive),82.5% (inactive),69.3% (inactive),103% (inactive)
OCCN1CCN(CCCN2c3ccccc3Sc3ccc(Cl)cc32)CC1,49.6% (inactive) and 80.8% (inactive),1.64% (active) and 18.2% (inactive),59.8% (inactive) and 45.6% (inactive),75.6% (inactive) and 100% (inactive),58.2% (inactive) and 73.1% (inactive),47.7% (inactive) and 67% (inactive),50.4% (inactive),-64.3% (active) and 23.5% (inactive),29.4% (inactive) and 69.6% (inactive),-33.9% (active) and 56.1% (inactive)
O=C1OC(Oc2ccc(Br)cc2)(c2ccccc2)c2ccccc21 (stereo not drawn),69.6% (inactive) and 58.6% (inactive),74.6% (inactive) and 70.6% (inactive),61.2% (inactive) and 77.1% (inactive),88.8% (inactive) and 102% (inactive),78.9% (inactive) and 58.5% (inactive),80.7% (inactive) and 63.6% (inactive),97.3% (inactive),73.8% (inactive) and 83.9% (inactive),77.5% (inactive) and 83.2% (inactive),101% (inactive) and 120% (inactive)
O=C(Cc1cccc2ccccc12)N/N=C/c1ccc2c(c1)CCC2,56.6% (inactive),62.4% (inactive),80.2% (inactive),92.1% (inactive),69.9% (inactive),74.2% (inactive),80.6% (inactive),,69.6% (inactive),
CC(=O)NC(Cc1ccccc1)C(=O)Oc1ccc2ccccc2c1 (stereo not drawn),87.4% (inactive) and 102% (inactive),114% (inactive) and 96.4% (inactive),84.3% (inactive) and 78.1% (inactive),113% (inactive),97.7% (inactive) and 102% (inactive),85.5% (inactive) and 90.6% (inactive),101% (inactive),98.8% (inactive) and 99.8% (inactive),84.9% (inactive) and 87.7% (inactive),117% (inactive) and 105% (inactive)
Nc1nc(SC/C=C/CCl)c2[nH]cnc2n1,104% (inactive) and 94.2% (inactive),108% (inactive) and 95.5% (inactive),108% (inactive) and 101% (inactive),107% (inactive) and 102% (inactive),99.1% (inactive) and 98.1% (inactive),99.6% (inactive) and 93.6% (inactive),103% (inactive) and 114% (inactive),104% (inactive) and 105% (inactive),103% (inactive),115% (inactive) and 112% (inactive)
Nc1cc2c(cc1N)-c1ccccc1C2,85.9% (inactive) and 94.3% (inactive),96.6% (inactive) and 105% (inactive),71.4% (inactive) and 91.6% (inactive),97.7% (inactive) and 115% (inactive),89.9% (inactive) and 89.5% (inactive),85% (inactive) and 105% (inactive),95.7% (inactive) and 97.1% (inactive),85.3% (inactive) and 109% (inactive),97.5% (inactive) and 93.3% (inactive),115% (inactive) and 116% (inactive)
CN(Cc1ccccc1)Cc1ccccc1,103% (inactive),102% (inactive),87.4% (inactive),106% (inactive),99% (inactive),103% (inactive),104% (inactive),101% (inactive),95.1% (inactive),110% (inactive)
COc1cc(-c2nccc3cc4c(cc23)OCO4)cc(OC)c1OC,22.1% (inactive) and 27.9% (inactive),1.74% (active) and 5.6% (active),10.8% (inactive) and -9.99% (active),38.3% (inactive) and 38.8% (inactive),40.6% (inactive) and 24.1% (inactive),29.5% (inactive),6.67% (active),34.2% (inactive) and 28.3% (inactive),32.2% (inactive) and 29.6% (inactive),57.5% (inactive) and 39.8% (inactive)
CC1CCCC(=O)O1 (stereo not drawn),94.8% (inactive) and 99.7% (inactive),106% (inactive) and 99.8% (inactive),83.3% (inactive) and 95.6% (inactive),111% (inactive),102% (inactive) and 104% (inactive),96.2% (inactive) and 95.1% (inactive),102% (inactive) and 108% (inactive),109% (inactive) and 101% (inactive),96.3% (inactive) and 97.2% (inactive),99.5% (inactive) and 113% (inactive)
N#C/C(=C/c1c(O)ccc2ccccc12)C(N)=O,100% (inactive),101% (inactive),87.4% (inactive),109% (inactive),103% (inactive),94% (inactive),94.1% (inactive),104% (inactive),55.9% (inactive),110% (inactive)
OC1CCC(Oc2cccc3cnc(Nc4ccc5nc[nH]c5c4)nc23)CC1 (stereo not drawn),5.3% (active) and 81% (inactive),2.98% (active) and 46% (inactive),-22.7% (active) and 37.5% (inactive),9.42% (active) and 41.1% (inactive),3.2% (active) and 27.7% (inactive),3.19% (active) and 35.5% (inactive),-6.41% (active) and 47.6% (inactive),-4.06% (active) and 46.2% (inactive),6.32% (active) and 39.2% (inactive),5.62% (active) and 66.4% (inactive)
